# Experimental data reported in PubChem BioAssay (NCATS).
# “And” between values parts separate entries of the source, which are not always exact repeats. Equal values may be shown once. Records with an inconclusive call do not appear. A number with no mark means an inactive call. The source made the active and inactive calls. Calls come from the whole dose curve; as a rule, active = well fitted inhibition curve with a large enough effect; inconclusive = small, poorly fitted or top-dose-only effect; inactive = flat fitted curve, though single readings scatter. Where a SMILES comes first, the peptide text is derived from it. Bridges are numbered along the chain shown (N, C = ends). [ ]: non-standard residue; d: D form. The star is where a group is joined. X1 = CC[C@@H](C)[C@@H](N)C1=N[C@H](C(=O)*)CS1; d(aIle) = CC[C@H](C)[C@@H](N)C(=O)O; dOrn = NCCC[C@@H](N)C(=O)O
# Test system: KB-3-1
# Assay: Cytotoxic Profiling of Annotated Libraries Using Quantitative High-Throughput Screening (AID 1296008); note: nearly all actives have a fitted effect of over 60% in size
# Details: Five cell lines viability, CellTiter-Glo ATP luminescence, 48-72 h; max response: hits give low values
# Summary of the method: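 Cells exposed to compounds for 48 or 72 hr at 37 degrees Celsius. Viability read as ATP-coupled luminescence with CellTiter-Glo after 10 min at room temperature.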
# % is set by controls: 0 for no effect and ±100 for the full control effect; potency is the fitted concentration of half-maximal effect.
Structure (SMILES),max response,Potency
CC(C)(C)C(=O)OCC(=O)[C@H]1CC[C@H]2[C@@H]3CCC4=CC(=O)CC[C@]4(C)[C@H]3CC[C@]12C,-9.73%,
O=C1NC(=O)[C@H]2[C@@H]1[C@@H]1C=C[C@H]2C1,-8.53%,
CC1(C)S[C@@H]2[C@H](N3C(=O)C(c4ccccc4)NC3(C)C)C(=O)N2[C@H]1C(=O)O (stereo not given in full),3.76%,
CO[C@H]1O[C@@H]2O[C@@]3(C)CC[C@H]4[C@H](C)CC[C@@H]([C@H]1C)[C@@]24OO3,1.88%,
NCCCC[C@H](N)C(=O)O,0.45%,
CC(C)(C)NC[C@H](O)COc1ccccc1C1CCCC1,1.39%,
CCC(=O)OC(OP(=O)(CCCCc1ccccc1)CC(=O)N1C[C@H](C2CCCCC2)C[C@H]1C(=O)O)C(C)C (stereo not given in full),3.39%,
CC[C@@H](C)[C@@H](N)C1=N[C@H](C(=O)N[C@@H](CC(C)C)C(=O)N[C@@H](CCC(=O)O)C(=O)N[C@@H](C(=O)N[C@@H]2CCCCNC(=O)[C@@H](CC(N)=O)NC(=O)[C@@H](CC(=O)O)NC(=O)[C@@H](Cc3cnc[nH]3)NC(=O)[C@@H](Cc3ccccc3)NC(=O)[C@@H]([C@H](C)CC)NC(=O)[C@@H](CCCN)NC2=O)[C@@H](C)CC)CS1 (X1-LE[d(aIle)][dK][dOrn][dI][dF][dH][dD][dN]; lactam 4-C),3.54% and -18.2%,
CC(=O)Nc1c(I)c(C(=O)N[C@H]2C(O)O[C@H](CO)[C@@H](O)[C@@H]2O)c(I)c(N(C)C(C)=O)c1I (stereo not given in full),-7.33%,
C[C@H](CCC(=O)O)[C@H]1CC[C@H]2[C@@H]3[C@H](O)C[C@@H]4C[C@H](O)CC[C@]4(C)[C@H]3C[C@H](O)[C@]12C,1.07%,
COc1ccc2c(c1)N(C[C@H](C)CN(C)C)c1ccccc1S2,-8.39%,
CC[C@H](CC[C@@H](C)[C@H]1CC[C@H]2[C@@H]3CC=C4C[C@@H](O)CC[C@]4(C)[C@H]3CC[C@]12C)C(C)C,-4.33%,
CC(C)(O/N=C(\C(=O)N[C@@H]1C(=O)N2C(C(=O)[O-])=C(C[n+]3ccccc3)CS[C@H]12)c1csc(N)n1)C(=O)O,-11.3%,
C[C@H](NCCc1ccc(O)cc1)[C@H](O)c1ccc(O)cc1,-13.6%,
CC[C@H](C)[C@@H]1NC(=O)[C@H](Cc2ccc(O)cc2)NC(=O)[C@@H](N)CSSC[C@@H](C(=O)N2CCC[C@H]2C(=O)N[C@@H](CC(C)C)C(=O)NCC(N)=O)NC(=O)[C@H](CC(N)=O)NC(=O)[C@H](CCC(N)=O)NC1=O,3.76%,
O=C(CO)[C@@H](O)[C@H](O)[C@@H](O)C(=O)O,-10%,
CCN(CC)CCOC[C@H]1O[C@@H](O)[C@H](OCCN(CC)CC)[C@@H](O)[C@@H]1O,8.48%,
CCCCC(=O)O[C@H]1CC[C@H]2[C@@H]3CCc4cc(O)ccc4[C@H]3CC[C@]12C,0.0537%,
CN[C@H](CC(C)C)C(=O)N[C@H]1C(=O)N[C@@H](CC(N)=O)C(=O)N[C@H]2C(=O)N[C@H]3C(=O)N[C@H](C(=O)N[C@@H](C(=O)O)c4cc(O)cc(O)c4-c4cc3ccc4O)[C@H](O)c3ccc(c(Cl)c3)Oc3cc2cc(c3O[C@@H]2O[C@H](CO)[C@@H](O)[C@H](O)[C@H]2O[C@H]2C[C@](C)(N)C(O)[C@H](C)O2)Oc2ccc(cc2Cl)[C@H]1O (stereo not given in full),9.66% and -29.2%,
Nc1nc2c(c(=O)[nH]1)N(C=O)C(CNc1ccc(C(=O)N[C@@H](CCC(=O)O)C(=O)O)cc1)CN2 (stereo not given in full),0.559%,
CC(=C\c1ccccc1)/C=C1/SC(=S)N(CC(=O)O)C1=O,3.64%,
CC(C)(C)NCC(O)c1ccc(O)c(CO)n1 (stereo not given),-3.71%,

Structure (SMILES),max response,Potency
C[C@]12CC[C@@H]3c4ccc(O)cc4CC[C@H]3[C@@H]1CC[C@@H]2OP(=O)(O)O,-26.5%,
O=C1CC[C@@H](C(=O)N[C@H]2C[C@@H]2c2ccccc2)N1,-13%,
COc1ccc([C@@H]2CC(=O)c3c(O)cc(O[C@@H]4O[C@H](CO[C@@H]5O[C@@H](C)[C@H](O)[C@@H](O)[C@H]5O)[C@@H](O)[C@H](O)[C@H]4O)cc3O2)cc1O,-3.21%,
c1ccc2cc(C3=NCCN3)ccc2c1,-9.97%,
CC(=O)O[C@@H]1CC2CCC1(C)C2(C)C (stereo not given in full),-0.31%,
O=C1/C(=C\c2cccs2)CCC/C1=C\c1cccs1,8.4%,
COc1ccc(C(=O)/C(Br)=C\C(=O)O)cc1,19.2%,
C[C@@H]1O[C@@H]1P(=O)(O)O,-3.35%,
COC1[C@@H](O[C@@H]2O[C@H](C)[C@@H](O[C@H]3C[C@@](C)(O)[C@H](OC(=O)CC(C)C)[C@H](C)O3)[C@H](N(C)C)[C@H]2O)[C@@H](CC=O)C[C@@H](C)[C@@H](O)/C=C/C=C/C[C@@H](C)OC(=O)C[C@H]1OC(C)=O (stereo not given in full),-19.6%,
CCN1C(=O)NC(c2ccccc2)C1=O (stereo not given),16.5%,
OC[C@H]1O[C@@H](O[C@H]2[C@H](O)[C@@H](O)[C@H](O)O[C@@H]2CO)[C@H](O)[C@@H](O)[C@@H]1O,4.72%,
CCOC(=O)Oc1c(OC)cc(C(=O)O[C@@H]2C[C@@H]3CN4CCc5c([nH]c6cc(OC)ccc56)[C@H]4C[C@@H]3[C@H](C(=O)OC)[C@H]2OC)cc1OC,3.08%,
Nc1nc(/C(=C/CC(=O)O)C(=O)N[C@@H]2C(=O)N3C(C(=O)O)=CCS[C@H]23)cs1,-7.11%,
CNCC(O)c1ccc(OC(=O)C(C)(C)C)c(OC(=O)C(C)(C)C)c1 (stereo not given),-7.58%,
CO[C@H]1C=CO[C@@]2(C)Oc3c(C)c(O)c4c(O)c(cc(O)c4c3C2=O)NC(=O)/C(C)=C\C=C/[C@H](C)[C@H](O)[C@@H](C)[C@@H](O)[C@@H](C)[C@H](OC(C)=O)[C@@H]1C,-3.21%,
Cc1cccc(C)c1Nc1ncccc1C(=O)O,-0.608%,
NC(Cc1ccccc1)C(=O)O (stereo not given),4.99%,
CN[C@@H]1[C@@H](O)[C@@H](O[C@@H]2[C@@H](O)[C@H](OC3OC(CN)=CCC3N)[C@@H](N)C[C@H]2N)OC[C@]1(C)O (stereo not given in full),-18.5%,
CN1CCN(C(c2ccccc2)c2ccc(Cl)cc2)CC1 (stereo not given),0.99%,
CC(=O)N[C@@H](C=O)[C@@H](O)[C@H](O)[C@H](O)CO,2.45%,
CCCC1C(=O)N2C(N(C)C)=Nc3ccc(C)cc3N2C1=O (stereo not given),-2.47%,
CC(C)(C)NCC(O)CSc1nc(-c2ccc(C(N)=O)s2)cs1 (stereo not given),15.3%,

Structure (SMILES),max response,Potency
C=C1CC[C@H](O)CC1=C/C=C1\CCC[C@]2(C)[C@@H]([C@H](C)CC[C@@H](O)C(C)(C)O)CC[C@@H]12,6.41%,
CC(C)C[C@H](NC(=O)[C@@H](Cc1c[nH]c2ccccc12)NC(=O)[C@H](Cc1ccc(O)cc1)NC(=O)[C@H](CO)NC(=O)[C@H](Cc1c[nH]c2ccccc12)NC(=O)[C@H](Cc1cnc[nH]1)NC(=O)[C@@H]1CCC(=O)N1)C(=O)N[C@@H](CCCN=C(N)N)C(=O)N1CCC[C@@H]1C(=O)NCC(N)=O,0.539%,
C[C@@H]1O[C@@H](OC[C@H]2O[C@@H](Oc3c(-c4ccc(OCCO)c(OCCO)c4)oc4cc(OCCO)cc(O)c4c3=O)[C@H](O)[C@@H](O)[C@@H]2O)[C@H](O)[C@H](O)[C@H]1O,-2.8%,
CC(C)=CCC/C(C)=C/CC/C(C)=C/CC/C(C)=C/CC1=C(C)C(=O)c2ccccc2C1=O,5.32% and -12.9%,
C=O,3.28%,
C=CC[N@@+]12CC[C@@]34c5ccccc5N5/C=C6/[C@H]7C[C@H]8[C@@]9(CC[N@@+]8(CC=C)C/C7=C/CO)c7ccccc7N(/C=C(/[C@@H](C[C@@H]31)/C(=C\CO)C2)[C@H]54)[C@@H]69,19.7%,
CC1(C)[C@@H]2CC[C@@]1(C)[C@H](OC(=O)CSC#N)C2,3.19%,
CC1(C)C(\C=C/C=C\C=C/C=C2/N(CCCCS(=O)(=O)O)c3ccc4ccccc4c3C2(C)C)=[N+](CCCCS(=O)(=O)[O-])c2ccc3ccccc3c21,-6.53%,
CCCCC/C=C\CCC(=O)N[C@H]1[C@H](Oc2c3cc4cc2Oc2ccc(cc2Cl)[C@@H](O[C@@H]2O[C@H](CO)[C@@H](O)[C@H](O)[C@H]2NC(C)=O)[C@@H]2NC(=O)[C@H](NC(=O)[C@@H]4NC(=O)[C@H]4NC(=O)[C@@H](Cc5ccc(c(Cl)c5)O3)NC(=O)[C@H](N)c3ccc(O)c(c3)Oc3cc(O)cc4c3)c3ccc(O)c(c3)-c3c(O[C@H]4O[C@H](CO)[C@@H](O)[C@H](O)[C@@H]4O)cc(O)cc3[C@@H](C(=O)O)NC2=O)O[C@H](CO)[C@@H](O)[C@@H]1O,-12.7%,
CC(CN1c2ccccc2Sc2cccnc21)N(C)C (stereo not given),-2.53%,
CO[C@H]1C[C@H](O[C@@H]2/C(C)=C/C[C@@H]3C[C@@H](C[C@]4(CC[C@H](C)[C@@H](C5CCCCC5)O4)O3)OC(=O)[C@@H]3C=C(C)/C(=N/O)[C@H]4OC/C(=C\C=C\[C@@H]2C)[C@]43O)O[C@@H](C)[C@@H]1O,-1.21%,
CC[C@@]1([C@@H]2O[C@@H]([C@H]3O[C@@](O)(CO)[C@H](C)C[C@@H]3C)C[C@@H]2C)CC[C@H]([C@]2(C)CC[C@]3(C[C@H](O)[C@@H](C)[C@@H]([C@@H](C)[C@@H](OC)[C@H](C)C(=O)O)O3)O2)O1 (stereo in doubt),-18.2%,
CCC(Oc1ccccc1)C(=O)N[C@@H]1C(=O)N2[C@@H]1SC(C)(C)[C@@H]2C(=O)O (stereo not given in full),9.51%,
Nc1nc(NC2CC2)c2ncn([C@@H]3C=C[C@@H](CO)C3)c2n1,3.44%,
COc1ccc2cc([C@H](C)CO)ccc2c1,0.171%,
COc1ccc(C[C@H](C)NC[C@@H](O)c2ccc(O)c(NC=O)c2)cc1,5.8%,
CCCCCCCCCCCCCCCC(=O)OC[C@H](COP(=O)([O-])OCC[N+](C)(C)C)OC(=O)CCCCCCCCCCCCCCC,-12.2%,
CC1=C(/C=C/C(C)=C/C=C/C(C)=C/C=C/C=C(C)/C=C/C=C(C)/C=C/C2=C(C)C[C@@H](O)CC2(C)C)C(C)(C)C[C@H](O)C1,-5.35%,
CC[C@@H](C)[C@H](N)C(=O)O,-7.63%,
CC1(C)[C@H]2CC[C@]1(C)[C@H](O)C2,-0.648%,
C[C@H]1[C@@H](OC(=O)CCC(=O)O)O[C@@H]2OC3(C)CC[C@H]4[C@H](C)CC[C@@H]1[C@@]24OO3,,16.4 µM (active)
